Here are results for 14 compounds from PubChem BioAssay.

The remaining activity is the signal under treatment as a percentage of the control signal.

Unmarked numbers belong to inactive results. The rule behind the calls is not given here.

This assay relates to Aerobactin synthetase IucA (Klebsiella pneumoniae, hypervirulent). Nature of the assay: IucA enzyme inhibition, biochemical, LOPAC library, absorbance readout (AID 1346212).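 Note: 100% = no compound wells and 0% = no enzyme wells.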 The settings on record: IucA enzyme assay, absorbance (OD) readout; stronger effect = lower value;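 tested at 8 µM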.
Take `CO[C@@]1(NC(=O)CSCC#N)C(=O)N2C(C(=O)O)=C(CSc3nnnn3C)CS[C@@H]21`: the remaining activity is 118%. With `NC(N)=NC(N)=Nc1cccc(Cl)c1`, the remaining activity is 102%. With `CCNC(=O)N1CCN(CCCC(c2ccc(F)cc2)c2ccc(F)cc2)CC1`, the remaining activity was 112%. As for `Nn1nnc2ccccc21`, the figure is 115%; as for `C[C@@H]1O[C@@H](O[C@H]2C[C@@H](O)[C@]3(CO)[C@H]4[C@H](O)C[C@]5(C)[C@@H](C6COC(=O)C6)CC[C@]5(O)[C@@H]4CC[C@]3(O)C2)[C@H](O)[C@H](O)[C@H]1O` (some centres undefined), 97.8%; as for `S=C(S)OC1CC2CC1C1CCCC21` (centres undefined), 94.5%. As for `OC[C@H]1O[C@@H](n2cnc3c(NC4CCCC4)ncnc32)[C@H](O)[C@@H]1O`, the remaining activity was 117%. For `CCCCCCCC/C=C\CCCCCCCC(=O)NCCc1ccc(O)c(O)c1`, the remaining activity was 109%. Take `CC(C)c1ccc2c(c1)c(SC(C)(C)C)c(CC(C)(C)C(=O)O)n2Cc1ccc(Cl)cc1`: the remaining activity was 113%. Take `COc1ccccc1N1CCN(CCN(C(=O)c2ccc(F)cc2)c2ccccn2)CC1`: the remaining activity is 117%. In the case of `C[C@]12C=CC(=O)C=C1CC[C@H]1[C@@H]3C[C@@H](O)[C@](O)(C(=O)CO)[C@@]3(C)C[C@H](O)[C@@]12F`, the remaining activity was 110%. Regarding `CNC(=O)c1cc2c(cn1)[nH]c1ccccc12`, the remaining activity is 97.3%. In the case of `CCCn1c(=O)[nH]c(=O)c2[nH]cnc21`, the remaining activity is 103%.

Consider `CC(C(=O)O)c1ccc(CC2CCCC2=O)cc1` (centres undefined), for which the remaining activity is 120%.
